Assay results published in PMC7862700, “An all-to-all approach to the identification of sequence-specific readers for epigenetic DNA modifications on cytosine”.

Assays:
Experiment in all cases: DAPPL (digital affinity profiling via proximity ligation, sequencing); 10 mM Tris-HCl pH 7.5, 50 mM NaCl, 1 mM DTT, 4% glycerol, room temperature, 30 min; GST-TFs on glutathione beads, 16-mer random dsDNA library, 0.1% formaldehyde crosslink after washing; high values mean tight binding
[1] = biological target: ETV5 (Homo sapiens, UniProt P41161 1-510); conditions: protein: recombinant; tags: N-terminal GST; dsDNA, one strand shown
In short: (§1)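 In yeast, human transcription factors were expressed with a GST fusion, then pulled down on glutathione beads and given DNA barcodes. Pooled with a tag-only sample, they were exposed to 200 nmole of a 16-mer random double-stranded DNA library (Tris/NaCl/DTT/glycerol buffer, room temperature, 30 min), washed, crosslinked with 0.1% formaldehyde, proximity-ligated using BsaI/T4 ligase for 1 h at 37 °C, PCR-amplified and read on an Illumina NextSeq500. Each hexamer's frequency of reads for a factor, divided by the matching frequency for the tag-only sample, gives the binding signal.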

[2] = biological target: HSF1 (Homo sapiens, UniProt Q00613 1-529); conditions: protein: recombinant; tags: N-terminal GST; chain copies: 3; dsDNA, one strand shown
In short: as §1

[3] = biological target: T1, SPIC (Homo sapiens, UniProt Q8N5J4 1-248); conditions: protein: recombinant; tags: N-terminal GST; dsDNA, one strand shown
T1 sequence: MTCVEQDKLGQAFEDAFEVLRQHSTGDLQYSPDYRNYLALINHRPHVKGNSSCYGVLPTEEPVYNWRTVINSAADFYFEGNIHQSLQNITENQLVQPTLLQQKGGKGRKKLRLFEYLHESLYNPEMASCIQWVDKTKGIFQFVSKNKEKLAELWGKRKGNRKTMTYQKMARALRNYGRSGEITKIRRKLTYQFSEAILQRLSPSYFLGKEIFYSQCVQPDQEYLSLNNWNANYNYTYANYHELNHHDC
In short: as §1

[4] = biological target: ELF4 (Homo sapiens, UniProt Q99607 1-663); conditions: protein: recombinant; tags: N-terminal GST; dsDNA, one strand shown
In short: as §1

[5] = biological target: T2, ELK4 (Homo sapiens, UniProt P28324-2 1-405); conditions: protein: recombinant; tags: N-terminal GST; dsDNA, one strand shown
T2 sequence: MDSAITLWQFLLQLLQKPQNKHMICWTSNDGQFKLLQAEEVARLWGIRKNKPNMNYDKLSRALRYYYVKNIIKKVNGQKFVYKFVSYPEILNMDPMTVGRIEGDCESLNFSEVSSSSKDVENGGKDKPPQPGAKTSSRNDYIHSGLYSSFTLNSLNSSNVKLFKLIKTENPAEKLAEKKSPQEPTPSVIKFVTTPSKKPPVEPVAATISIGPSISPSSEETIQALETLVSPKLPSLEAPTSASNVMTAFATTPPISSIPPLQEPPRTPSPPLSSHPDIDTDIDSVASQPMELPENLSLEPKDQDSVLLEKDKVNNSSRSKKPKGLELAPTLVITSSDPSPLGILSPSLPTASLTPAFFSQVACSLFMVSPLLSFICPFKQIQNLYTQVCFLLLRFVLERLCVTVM
In short: as §1

[6] = biological target: T3, ELF3 (Homo sapiens, UniProt P78545 1-371); conditions: protein: recombinant; tags: N-terminal GST; dsDNA, one strand shown
T3 sequence: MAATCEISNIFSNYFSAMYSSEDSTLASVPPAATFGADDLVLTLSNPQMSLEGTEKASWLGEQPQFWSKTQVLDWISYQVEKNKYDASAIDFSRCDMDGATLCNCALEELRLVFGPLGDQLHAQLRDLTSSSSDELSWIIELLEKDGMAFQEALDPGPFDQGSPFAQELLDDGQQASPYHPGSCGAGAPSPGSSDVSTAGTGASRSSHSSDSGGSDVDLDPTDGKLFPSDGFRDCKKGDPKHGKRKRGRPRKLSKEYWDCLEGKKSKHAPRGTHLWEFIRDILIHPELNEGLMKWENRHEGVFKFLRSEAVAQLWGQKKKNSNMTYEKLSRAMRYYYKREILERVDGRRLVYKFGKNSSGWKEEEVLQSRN
In short: as §1

[7] = biological target: CRX (Homo sapiens, UniProt O43186 1-299); conditions: protein: recombinant; tags: N-terminal GST; dsDNA, one strand shown
In short: as §1

[8] = biological target: ETV1 (Homo sapiens, UniProt P50549 1-477); conditions: protein: recombinant; tags: N-terminal GST; dsDNA, one strand shown
In short: as §1

[9] = biological target: T4, FEV (Homo sapiens, UniProt Q99581 1-238); conditions: protein: recombinant; tags: N-terminal GST; dsDNA, one strand shown
T4 sequence: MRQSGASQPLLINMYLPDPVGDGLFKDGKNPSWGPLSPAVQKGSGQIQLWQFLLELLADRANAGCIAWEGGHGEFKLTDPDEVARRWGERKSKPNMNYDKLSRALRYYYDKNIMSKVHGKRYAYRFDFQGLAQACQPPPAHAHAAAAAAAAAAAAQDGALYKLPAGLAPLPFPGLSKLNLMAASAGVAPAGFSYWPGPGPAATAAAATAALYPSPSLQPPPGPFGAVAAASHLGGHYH
In short: as §1

Sequence of ELF4 (Q99607 whole entry): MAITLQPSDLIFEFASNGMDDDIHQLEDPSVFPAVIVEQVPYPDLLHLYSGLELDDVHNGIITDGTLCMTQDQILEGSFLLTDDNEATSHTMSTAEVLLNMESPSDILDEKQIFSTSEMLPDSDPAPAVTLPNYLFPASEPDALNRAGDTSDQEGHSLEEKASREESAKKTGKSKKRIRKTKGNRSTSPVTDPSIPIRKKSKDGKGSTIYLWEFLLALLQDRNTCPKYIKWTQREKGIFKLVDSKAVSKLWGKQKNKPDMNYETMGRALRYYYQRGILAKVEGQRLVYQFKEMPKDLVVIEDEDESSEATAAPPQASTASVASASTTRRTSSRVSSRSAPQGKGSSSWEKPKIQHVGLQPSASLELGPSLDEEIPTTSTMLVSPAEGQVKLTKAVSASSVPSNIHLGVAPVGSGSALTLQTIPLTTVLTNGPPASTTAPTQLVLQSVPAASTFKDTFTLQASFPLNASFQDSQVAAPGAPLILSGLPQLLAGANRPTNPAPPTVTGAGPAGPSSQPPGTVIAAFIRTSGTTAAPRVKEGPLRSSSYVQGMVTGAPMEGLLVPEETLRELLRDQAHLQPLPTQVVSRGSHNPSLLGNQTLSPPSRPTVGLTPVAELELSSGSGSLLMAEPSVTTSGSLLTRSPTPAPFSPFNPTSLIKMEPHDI
Sequence of ETV1 (P50549 whole entry): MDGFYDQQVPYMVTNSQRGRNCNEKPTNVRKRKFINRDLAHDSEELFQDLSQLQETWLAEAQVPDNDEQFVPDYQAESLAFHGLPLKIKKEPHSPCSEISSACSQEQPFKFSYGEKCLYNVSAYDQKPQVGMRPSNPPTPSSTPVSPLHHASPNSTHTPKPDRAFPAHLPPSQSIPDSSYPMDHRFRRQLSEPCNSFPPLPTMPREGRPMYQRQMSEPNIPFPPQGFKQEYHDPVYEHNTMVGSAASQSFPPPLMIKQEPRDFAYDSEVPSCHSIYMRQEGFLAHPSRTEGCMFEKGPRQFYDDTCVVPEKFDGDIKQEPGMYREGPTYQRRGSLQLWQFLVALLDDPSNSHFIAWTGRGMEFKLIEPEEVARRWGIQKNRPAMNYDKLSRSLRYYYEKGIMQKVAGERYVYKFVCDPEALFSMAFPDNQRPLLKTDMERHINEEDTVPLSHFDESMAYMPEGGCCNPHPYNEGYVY
Sequence of CRX (O43186 whole entry): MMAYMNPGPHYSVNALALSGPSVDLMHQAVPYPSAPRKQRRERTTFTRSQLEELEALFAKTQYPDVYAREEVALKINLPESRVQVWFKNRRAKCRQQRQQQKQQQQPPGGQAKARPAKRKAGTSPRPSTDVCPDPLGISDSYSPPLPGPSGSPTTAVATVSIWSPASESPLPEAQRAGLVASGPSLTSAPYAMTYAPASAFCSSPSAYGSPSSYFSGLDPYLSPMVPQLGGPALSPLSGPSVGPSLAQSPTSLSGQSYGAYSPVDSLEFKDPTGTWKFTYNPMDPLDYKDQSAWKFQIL
Sequence of ETV5 (P41161 whole entry, the tested form may be a part): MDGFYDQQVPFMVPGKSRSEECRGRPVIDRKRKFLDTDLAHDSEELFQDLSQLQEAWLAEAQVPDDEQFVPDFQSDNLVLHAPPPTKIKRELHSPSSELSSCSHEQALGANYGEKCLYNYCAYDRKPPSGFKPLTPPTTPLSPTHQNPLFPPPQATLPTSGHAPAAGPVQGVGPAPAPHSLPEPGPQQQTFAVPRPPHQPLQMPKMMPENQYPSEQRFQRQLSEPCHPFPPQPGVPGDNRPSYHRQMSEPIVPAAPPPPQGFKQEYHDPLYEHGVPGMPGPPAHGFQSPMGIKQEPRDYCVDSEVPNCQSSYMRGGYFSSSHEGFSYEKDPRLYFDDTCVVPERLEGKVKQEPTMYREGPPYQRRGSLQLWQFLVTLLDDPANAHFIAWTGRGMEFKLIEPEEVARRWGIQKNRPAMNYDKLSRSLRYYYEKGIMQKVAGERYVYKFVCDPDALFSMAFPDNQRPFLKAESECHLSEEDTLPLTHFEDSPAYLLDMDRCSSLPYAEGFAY
Sequence of HSF1 (Q00613 whole entry): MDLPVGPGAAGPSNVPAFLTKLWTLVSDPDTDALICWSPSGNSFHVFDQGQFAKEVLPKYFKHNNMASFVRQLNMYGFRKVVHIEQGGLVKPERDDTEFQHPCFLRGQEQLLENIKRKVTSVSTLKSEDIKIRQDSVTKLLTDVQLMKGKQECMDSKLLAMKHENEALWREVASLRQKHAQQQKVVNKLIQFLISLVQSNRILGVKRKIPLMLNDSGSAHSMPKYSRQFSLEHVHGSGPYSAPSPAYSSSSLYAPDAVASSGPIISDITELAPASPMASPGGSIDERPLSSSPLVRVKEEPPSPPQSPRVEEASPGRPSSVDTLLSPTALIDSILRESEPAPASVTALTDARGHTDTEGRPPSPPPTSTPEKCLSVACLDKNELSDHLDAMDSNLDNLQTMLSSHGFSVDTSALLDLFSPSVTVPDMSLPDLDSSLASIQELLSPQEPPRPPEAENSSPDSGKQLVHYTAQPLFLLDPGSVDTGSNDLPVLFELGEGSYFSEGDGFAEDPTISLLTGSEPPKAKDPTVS

Sequence	binding signal [1]	binding signal [2]	binding signal [3]	binding signal [4]	binding signal [5]	binding signal [6]	binding signal [7]	binding signal [8]	binding signal [9]
ATCAGC	1.01 fold enrichment (6-mer frequency, TF over GST control)	1.01 fold enrichment (6-mer frequency, TF over GST control)	1 fold enrichment (6-mer frequency, TF over GST control)	1.02 fold enrichment (6-mer frequency, TF over GST control)	1.14 fold enrichment (6-mer frequency, TF over GST control)	1.13 fold enrichment (6-mer frequency, TF over GST control)	1.31 fold enrichment (6-mer frequency, TF over GST control)	1.01 fold enrichment (6-mer frequency, TF over GST control)	–
GGTACT	1.39 fold enrichment (6-mer frequency, TF over GST control)	1.05 fold enrichment (6-mer frequency, TF over GST control)	1.24 fold enrichment (6-mer frequency, TF over GST control)	1.24 fold enrichment (6-mer frequency, TF over GST control)	1.19 fold enrichment (6-mer frequency, TF over GST control)	1.03 fold enrichment (6-mer frequency, TF over GST control)	1.05 fold enrichment (6-mer frequency, TF over GST control)	1.26 fold enrichment (6-mer frequency, TF over GST control)	1.28 fold enrichment (6-mer frequency, TF over GST control)
AAAGTT	1.16 fold enrichment (6-mer frequency, TF over GST control)	1.43 fold enrichment (6-mer frequency, TF over GST control)	1.03 fold enrichment (6-mer frequency, TF over GST control)	1.14 fold enrichment (6-mer frequency, TF over GST control)	1.19 fold enrichment (6-mer frequency, TF over GST control)	1.1 fold enrichment (6-mer frequency, TF over GST control)	1.22 fold enrichment (6-mer frequency, TF over GST control)	1.07 fold enrichment (6-mer frequency, TF over GST control)	1.01 fold enrichment (6-mer frequency, TF over GST control)
TAGAAA	1.03 fold enrichment (6-mer frequency, TF over GST control)	3.06 fold enrichment (6-mer frequency, TF over GST control)	1.12 fold enrichment (6-mer frequency, TF over GST control)	1.1 fold enrichment (6-mer frequency, TF over GST control)	1.13 fold enrichment (6-mer frequency, TF over GST control)	–	1.58 fold enrichment (6-mer frequency, TF over GST control)	1.13 fold enrichment (6-mer frequency, TF over GST control)	1.04 fold enrichment (6-mer frequency, TF over GST control)
AAGGTT	1.01 fold enrichment (6-mer frequency, TF over GST control)	1.27 fold enrichment (6-mer frequency, TF over GST control)	1.03 fold enrichment (6-mer frequency, TF over GST control)	1.09 fold enrichment (6-mer frequency, TF over GST control)	1.12 fold enrichment (6-mer frequency, TF over GST control)	1.35 fold enrichment (6-mer frequency, TF over GST control)	1.17 fold enrichment (6-mer frequency, TF over GST control)	1.07 fold enrichment (6-mer frequency, TF over GST control)	1.02 fold enrichment (6-mer frequency, TF over GST control)
GGGCTT	1.18 fold enrichment (6-mer frequency, TF over GST control)	1.46 fold enrichment (6-mer frequency, TF over GST control)	1.11 fold enrichment (6-mer frequency, TF over GST control)	1.08 fold enrichment (6-mer frequency, TF over GST control)	1.22 fold enrichment (6-mer frequency, TF over GST control)	1.17 fold enrichment (6-mer frequency, TF over GST control)	1.77 fold enrichment (6-mer frequency, TF over GST control)	1.29 fold enrichment (6-mer frequency, TF over GST control)	1.24 fold enrichment (6-mer frequency, TF over GST control)
TAGCGA	1.08 fold enrichment (6-mer frequency, TF over GST control)	1.22 fold enrichment (6-mer frequency, TF over GST control)	1.08 fold enrichment (6-mer frequency, TF over GST control)	1.04 fold enrichment (6-mer frequency, TF over GST control)	1.05 fold enrichment (6-mer frequency, TF over GST control)	1.2 fold enrichment (6-mer frequency, TF over GST control)	1.24 fold enrichment (6-mer frequency, TF over GST control)	1.07 fold enrichment (6-mer frequency, TF over GST control)	–
TAACTC	1.21 fold enrichment (6-mer frequency, TF over GST control)	1.34 fold enrichment (6-mer frequency, TF over GST control)	1.25 fold enrichment (6-mer frequency, TF over GST control)	1.29 fold enrichment (6-mer frequency, TF over GST control)	1.34 fold enrichment (6-mer frequency, TF over GST control)	–	1.58 fold enrichment (6-mer frequency, TF over GST control)	1.23 fold enrichment (6-mer frequency, TF over GST control)	1.1 fold enrichment (6-mer frequency, TF over GST control)
ATAAAG	1.03 fold enrichment (6-mer frequency, TF over GST control)	1.27 fold enrichment (6-mer frequency, TF over GST control)	1.09 fold enrichment (6-mer frequency, TF over GST control)	1.08 fold enrichment (6-mer frequency, TF over GST control)	1.16 fold enrichment (6-mer frequency, TF over GST control)	1.02 fold enrichment (6-mer frequency, TF over GST control)	1.53 fold enrichment (6-mer frequency, TF over GST control)	1.04 fold enrichment (6-mer frequency, TF over GST control)	1.04 fold enrichment (6-mer frequency, TF over GST control)
AACCCA	1.05 fold enrichment (6-mer frequency, TF over GST control)	1 fold enrichment (6-mer frequency, TF over GST control)	1.1 fold enrichment (6-mer frequency, TF over GST control)	1.1 fold enrichment (6-mer frequency, TF over GST control)	1.08 fold enrichment (6-mer frequency, TF over GST control)	1.04 fold enrichment (6-mer frequency, TF over GST control)	–	–	1.03 fold enrichment (6-mer frequency, TF over GST control)
TAGCAT	1.09 fold enrichment (6-mer frequency, TF over GST control)	1.38 fold enrichment (6-mer frequency, TF over GST control)	1.07 fold enrichment (6-mer frequency, TF over GST control)	1.16 fold enrichment (6-mer frequency, TF over GST control)	1.16 fold enrichment (6-mer frequency, TF over GST control)	1.15 fold enrichment (6-mer frequency, TF over GST control)	1.42 fold enrichment (6-mer frequency, TF over GST control)	1.17 fold enrichment (6-mer frequency, TF over GST control)	1.13 fold enrichment (6-mer frequency, TF over GST control)
TGCTTA	1.09 fold enrichment (6-mer frequency, TF over GST control)	1.33 fold enrichment (6-mer frequency, TF over GST control)	1.32 fold enrichment (6-mer frequency, TF over GST control)	1.11 fold enrichment (6-mer frequency, TF over GST control)	1.04 fold enrichment (6-mer frequency, TF over GST control)	1.09 fold enrichment (6-mer frequency, TF over GST control)	1.78 fold enrichment (6-mer frequency, TF over GST control)	1.11 fold enrichment (6-mer frequency, TF over GST control)	1.03 fold enrichment (6-mer frequency, TF over GST control)
CGCTCG	1.05 fold enrichment (6-mer frequency, TF over GST control)	1.16 fold enrichment (6-mer frequency, TF over GST control)	1.24 fold enrichment (6-mer frequency, TF over GST control)	1.17 fold enrichment (6-mer frequency, TF over GST control)	1.13 fold enrichment (6-mer frequency, TF over GST control)	1.35 fold enrichment (6-mer frequency, TF over GST control)	–	1.09 fold enrichment (6-mer frequency, TF over GST control)	1.08 fold enrichment (6-mer frequency, TF over GST control)
TCATGA	1.08 fold enrichment (6-mer frequency, TF over GST control)	1.06 fold enrichment (6-mer frequency, TF over GST control)	1.07 fold enrichment (6-mer frequency, TF over GST control)	1.06 fold enrichment (6-mer frequency, TF over GST control)	1.03 fold enrichment (6-mer frequency, TF over GST control)	1 fold enrichment (6-mer frequency, TF over GST control)	1.07 fold enrichment (6-mer frequency, TF over GST control)	1.14 fold enrichment (6-mer frequency, TF over GST control)	–
AACGTT	1.07 fold enrichment (6-mer frequency, TF over GST control)	1.32 fold enrichment (6-mer frequency, TF over GST control)	1.23 fold enrichment (6-mer frequency, TF over GST control)	1.14 fold enrichment (6-mer frequency, TF over GST control)	1.02 fold enrichment (6-mer frequency, TF over GST control)	1.05 fold enrichment (6-mer frequency, TF over GST control)	1.02 fold enrichment (6-mer frequency, TF over GST control)	1.1 fold enrichment (6-mer frequency, TF over GST control)	1.08 fold enrichment (6-mer frequency, TF over GST control)
